Columns and labels:
Experiment in all cases: DAPPL (digital affinity profiling via proximity ligation, sequencing); 10 mM Tris-HCl pH 7.5, 50 mM NaCl, 1 mM DTT, 4% glycerol, room temperature, 30 min; GST-TFs on glutathione beads, 16-mer random dsDNA library, 0.1% formaldehyde crosslink after washing; high values mean tight binding
FLI1 = molecular target: T1, FLI1 (Homo sapiens, UniProt Q01543 1-452); settings: protein: recombinant; tags: N-terminal GST; dsDNA, one strand shown
T1 sequence: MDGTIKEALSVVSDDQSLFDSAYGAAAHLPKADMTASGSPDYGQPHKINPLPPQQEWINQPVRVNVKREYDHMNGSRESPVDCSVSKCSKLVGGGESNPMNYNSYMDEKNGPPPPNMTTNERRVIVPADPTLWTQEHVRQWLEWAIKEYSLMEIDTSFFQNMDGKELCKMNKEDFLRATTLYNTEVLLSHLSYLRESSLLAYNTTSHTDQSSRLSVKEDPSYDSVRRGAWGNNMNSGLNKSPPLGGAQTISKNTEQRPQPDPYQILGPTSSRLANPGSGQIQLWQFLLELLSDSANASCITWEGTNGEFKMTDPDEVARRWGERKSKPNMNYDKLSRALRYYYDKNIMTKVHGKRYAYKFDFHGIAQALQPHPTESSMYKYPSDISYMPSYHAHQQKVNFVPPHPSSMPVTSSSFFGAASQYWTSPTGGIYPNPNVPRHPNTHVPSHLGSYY
Procedure, shortened: (§1)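 A tag-only sample was pooled with DNA-barcoded human transcription factors that had been expressed in yeast as GST fusions and captured on glutathione beads. The pools were incubated for 30 min at room temperature with 200 nmole of a random double-stranded 16-mer DNA library in Tris/NaCl/DTT/glycerol buffer, then washed, crosslinked with 0.1% formaldehyde, proximity-ligated (BsaI/T4 ligase, 1 h, 37 °C), PCR-amplified and sequenced on an Illumina NextSeq500. Binding signal is each hexamer's read frequency for a factor divided by its frequency for the tag-only sample.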

ELK1 = molecular target: T2, ELK1 (Homo sapiens, UniProt P19419 1-428); settings: protein: recombinant; tags: N-terminal GST; dsDNA, one strand shown
T2 sequence: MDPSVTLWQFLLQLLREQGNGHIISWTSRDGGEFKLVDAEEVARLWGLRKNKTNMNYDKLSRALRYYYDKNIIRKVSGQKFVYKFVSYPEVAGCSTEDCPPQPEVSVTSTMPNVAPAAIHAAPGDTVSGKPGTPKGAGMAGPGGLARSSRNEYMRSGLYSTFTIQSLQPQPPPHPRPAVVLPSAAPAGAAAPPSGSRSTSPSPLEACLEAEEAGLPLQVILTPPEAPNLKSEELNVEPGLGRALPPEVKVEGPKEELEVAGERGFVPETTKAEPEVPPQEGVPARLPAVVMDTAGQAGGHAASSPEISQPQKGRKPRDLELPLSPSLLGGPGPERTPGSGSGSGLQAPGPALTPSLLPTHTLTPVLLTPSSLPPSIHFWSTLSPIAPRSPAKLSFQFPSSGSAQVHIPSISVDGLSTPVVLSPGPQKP
Procedure, shortened: as §1

GABPA = molecular target: T3, GABPA (Homo sapiens, UniProt Q06546 1-454); settings: protein: recombinant; tags: N-terminal GST; dsDNA, one strand shown
T3 sequence: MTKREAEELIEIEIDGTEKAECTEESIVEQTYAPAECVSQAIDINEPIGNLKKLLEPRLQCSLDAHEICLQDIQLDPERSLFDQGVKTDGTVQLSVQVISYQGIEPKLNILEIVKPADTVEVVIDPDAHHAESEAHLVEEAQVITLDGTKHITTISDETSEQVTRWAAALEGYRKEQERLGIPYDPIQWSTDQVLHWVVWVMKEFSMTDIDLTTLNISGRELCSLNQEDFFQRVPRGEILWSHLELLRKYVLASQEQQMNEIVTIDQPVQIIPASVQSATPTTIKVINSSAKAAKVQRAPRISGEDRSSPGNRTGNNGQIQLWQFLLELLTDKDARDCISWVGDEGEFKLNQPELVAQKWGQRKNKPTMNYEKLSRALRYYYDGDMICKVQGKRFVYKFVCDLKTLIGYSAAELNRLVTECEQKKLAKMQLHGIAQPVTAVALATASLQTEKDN
Procedure, shortened: as §1

ERG = molecular target: T4, ERG (Homo sapiens, UniProt P11308 1-479); settings: protein: recombinant; tags: N-terminal GST; dsDNA, one strand shown
T4 sequence: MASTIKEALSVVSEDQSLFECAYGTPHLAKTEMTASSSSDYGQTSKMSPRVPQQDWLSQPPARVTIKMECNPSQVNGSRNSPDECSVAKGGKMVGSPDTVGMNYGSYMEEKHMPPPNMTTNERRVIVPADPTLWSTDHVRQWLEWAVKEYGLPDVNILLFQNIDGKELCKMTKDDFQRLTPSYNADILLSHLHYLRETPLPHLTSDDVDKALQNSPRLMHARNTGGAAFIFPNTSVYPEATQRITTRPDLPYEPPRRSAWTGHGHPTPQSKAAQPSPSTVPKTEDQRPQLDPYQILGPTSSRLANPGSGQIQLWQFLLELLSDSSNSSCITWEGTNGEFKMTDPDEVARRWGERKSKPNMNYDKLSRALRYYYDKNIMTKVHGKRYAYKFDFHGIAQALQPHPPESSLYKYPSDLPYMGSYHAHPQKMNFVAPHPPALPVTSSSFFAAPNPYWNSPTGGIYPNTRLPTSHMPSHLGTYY
Procedure, shortened: as §1

ELF1 = ELF1 (Homo sapiens, UniProt P32519 1-619); settings: protein: recombinant; tags: N-terminal GST; dsDNA, one strand shown
Procedure, shortened: as §1

EHF = molecular target: T5, EHF (Homo sapiens, UniProt Q9NZC4 1-300); settings: protein: recombinant; tags: N-terminal GST; dsDNA, one strand shown
T5 sequence: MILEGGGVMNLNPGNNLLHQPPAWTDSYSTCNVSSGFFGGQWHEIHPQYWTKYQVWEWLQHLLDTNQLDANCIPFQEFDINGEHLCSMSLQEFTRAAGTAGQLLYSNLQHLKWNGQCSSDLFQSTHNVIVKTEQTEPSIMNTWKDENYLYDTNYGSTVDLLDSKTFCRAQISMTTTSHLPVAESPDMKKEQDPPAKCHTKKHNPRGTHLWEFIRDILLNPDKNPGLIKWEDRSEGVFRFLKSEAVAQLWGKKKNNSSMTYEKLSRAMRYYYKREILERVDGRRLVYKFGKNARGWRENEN
Procedure, shortened: as §1

SPI1 = SPI1 (Homo sapiens, UniProt P17947 1-270); settings: protein: recombinant; tags: N-terminal GST; dsDNA, one strand shown
Procedure, shortened: as §1

SPIB = SPIB (Homo sapiens, UniProt Q01892 1-262); settings: protein: recombinant; tags: N-terminal GST; dsDNA, one strand shown
Procedure, shortened: as §1

ELK3 = molecular target: T6, ELK3 (Homo sapiens, UniProt P41970 1-407); settings: protein: recombinant; tags: N-terminal GST; dsDNA, one strand shown
T6 sequence: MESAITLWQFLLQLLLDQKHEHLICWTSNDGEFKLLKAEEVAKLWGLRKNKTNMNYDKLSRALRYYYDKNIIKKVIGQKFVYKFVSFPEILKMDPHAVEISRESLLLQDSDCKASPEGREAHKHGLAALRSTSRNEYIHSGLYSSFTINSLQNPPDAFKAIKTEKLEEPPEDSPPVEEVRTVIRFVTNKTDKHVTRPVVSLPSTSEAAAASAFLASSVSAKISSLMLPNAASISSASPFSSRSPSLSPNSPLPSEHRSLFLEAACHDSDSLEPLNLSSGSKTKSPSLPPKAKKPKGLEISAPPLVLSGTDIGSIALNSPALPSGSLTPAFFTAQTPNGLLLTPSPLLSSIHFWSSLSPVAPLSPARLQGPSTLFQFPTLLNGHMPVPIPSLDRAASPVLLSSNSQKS
Procedure, shortened: as §1

FEV = molecular target: T7, FEV (Homo sapiens, UniProt Q99581 1-238); settings: protein: recombinant; tags: N-terminal GST; dsDNA, one strand shown
T7 sequence: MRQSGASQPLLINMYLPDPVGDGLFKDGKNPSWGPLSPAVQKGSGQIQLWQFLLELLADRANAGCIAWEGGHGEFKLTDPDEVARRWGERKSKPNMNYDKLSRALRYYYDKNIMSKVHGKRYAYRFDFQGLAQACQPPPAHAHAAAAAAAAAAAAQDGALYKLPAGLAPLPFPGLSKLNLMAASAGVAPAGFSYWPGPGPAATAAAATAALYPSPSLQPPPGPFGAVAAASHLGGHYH
Procedure, shortened: as §1

ETV5 = ETV5 (Homo sapiens, UniProt P41161 1-510); settings: protein: recombinant; tags: N-terminal GST; dsDNA, one strand shown
Procedure, shortened: as §1

HSF1 = HSF1 (Homo sapiens, UniProt Q00613 1-529); settings: protein: recombinant; tags: N-terminal GST; chain copies: 3; dsDNA, one strand shown
Procedure, shortened: as §1

ELF4 = ELF4 (Homo sapiens, UniProt Q99607 1-663); settings: protein: recombinant; tags: N-terminal GST; dsDNA, one strand shown
Procedure, shortened: as §1

ELK4 = molecular target: T8, ELK4 (Homo sapiens, UniProt P28324-2 1-405); settings: protein: recombinant; tags: N-terminal GST; dsDNA, one strand shown
T8 sequence: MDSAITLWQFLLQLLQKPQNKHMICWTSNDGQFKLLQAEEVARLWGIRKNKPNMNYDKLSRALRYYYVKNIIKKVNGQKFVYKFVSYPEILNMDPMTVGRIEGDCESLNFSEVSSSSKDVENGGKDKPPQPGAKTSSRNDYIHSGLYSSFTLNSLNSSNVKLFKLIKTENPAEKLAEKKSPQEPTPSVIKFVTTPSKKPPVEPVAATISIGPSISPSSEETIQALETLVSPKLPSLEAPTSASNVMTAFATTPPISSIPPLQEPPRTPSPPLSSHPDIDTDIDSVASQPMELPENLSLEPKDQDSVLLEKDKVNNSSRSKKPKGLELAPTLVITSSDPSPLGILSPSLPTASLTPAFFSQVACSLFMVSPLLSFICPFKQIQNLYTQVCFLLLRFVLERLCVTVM
Procedure, shortened: as §1

ETV2 = molecular target: T9, ETV2 (Homo sapiens, UniProt O00321 1-342); settings: protein: recombinant; tags: N-terminal GST; dsDNA, one strand shown
T9 sequence: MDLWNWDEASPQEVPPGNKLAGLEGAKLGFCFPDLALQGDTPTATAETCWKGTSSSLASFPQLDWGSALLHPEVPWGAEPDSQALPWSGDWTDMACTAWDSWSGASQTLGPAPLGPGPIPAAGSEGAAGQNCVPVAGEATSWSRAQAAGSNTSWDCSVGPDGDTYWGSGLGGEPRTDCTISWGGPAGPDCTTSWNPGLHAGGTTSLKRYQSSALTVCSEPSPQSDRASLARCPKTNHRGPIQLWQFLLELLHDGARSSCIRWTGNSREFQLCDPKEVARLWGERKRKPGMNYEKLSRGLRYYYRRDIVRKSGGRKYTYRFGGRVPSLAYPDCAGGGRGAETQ
Procedure, shortened: as §1

ELF3 = molecular target: T10, ELF3 (Homo sapiens, UniProt P78545 1-371); settings: protein: recombinant; tags: N-terminal GST; dsDNA, one strand shown
T10 sequence: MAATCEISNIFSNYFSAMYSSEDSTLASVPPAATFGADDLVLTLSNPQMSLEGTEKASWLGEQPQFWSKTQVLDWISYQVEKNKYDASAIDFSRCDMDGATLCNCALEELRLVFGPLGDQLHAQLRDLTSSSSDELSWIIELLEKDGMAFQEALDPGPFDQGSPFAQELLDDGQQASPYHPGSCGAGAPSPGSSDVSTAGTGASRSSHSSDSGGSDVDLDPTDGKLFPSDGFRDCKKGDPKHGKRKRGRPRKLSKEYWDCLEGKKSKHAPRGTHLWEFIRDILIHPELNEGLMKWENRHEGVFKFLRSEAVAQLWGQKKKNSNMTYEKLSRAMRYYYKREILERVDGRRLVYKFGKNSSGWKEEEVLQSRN
Procedure, shortened: as §1

ETV1 = ETV1 (Homo sapiens, UniProt P50549 1-477); settings: protein: recombinant; tags: N-terminal GST; dsDNA, one strand shown
Procedure, shortened: as §1

Sequence of HSF1 (Q00613 whole entry): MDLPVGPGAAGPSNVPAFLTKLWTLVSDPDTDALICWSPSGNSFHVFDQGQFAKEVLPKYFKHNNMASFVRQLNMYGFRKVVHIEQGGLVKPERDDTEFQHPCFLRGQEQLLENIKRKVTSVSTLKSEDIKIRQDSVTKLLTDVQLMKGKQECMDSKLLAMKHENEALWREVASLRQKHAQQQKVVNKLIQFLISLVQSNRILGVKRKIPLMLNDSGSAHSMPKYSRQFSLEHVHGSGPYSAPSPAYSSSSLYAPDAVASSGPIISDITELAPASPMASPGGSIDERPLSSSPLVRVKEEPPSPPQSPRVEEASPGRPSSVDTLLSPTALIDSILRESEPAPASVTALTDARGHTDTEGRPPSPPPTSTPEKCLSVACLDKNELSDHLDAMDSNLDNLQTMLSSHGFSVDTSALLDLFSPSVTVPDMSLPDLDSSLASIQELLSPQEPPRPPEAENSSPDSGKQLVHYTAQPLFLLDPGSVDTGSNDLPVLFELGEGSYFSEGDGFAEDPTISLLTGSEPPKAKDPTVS
Sequence of ELF1 (P32519 whole entry): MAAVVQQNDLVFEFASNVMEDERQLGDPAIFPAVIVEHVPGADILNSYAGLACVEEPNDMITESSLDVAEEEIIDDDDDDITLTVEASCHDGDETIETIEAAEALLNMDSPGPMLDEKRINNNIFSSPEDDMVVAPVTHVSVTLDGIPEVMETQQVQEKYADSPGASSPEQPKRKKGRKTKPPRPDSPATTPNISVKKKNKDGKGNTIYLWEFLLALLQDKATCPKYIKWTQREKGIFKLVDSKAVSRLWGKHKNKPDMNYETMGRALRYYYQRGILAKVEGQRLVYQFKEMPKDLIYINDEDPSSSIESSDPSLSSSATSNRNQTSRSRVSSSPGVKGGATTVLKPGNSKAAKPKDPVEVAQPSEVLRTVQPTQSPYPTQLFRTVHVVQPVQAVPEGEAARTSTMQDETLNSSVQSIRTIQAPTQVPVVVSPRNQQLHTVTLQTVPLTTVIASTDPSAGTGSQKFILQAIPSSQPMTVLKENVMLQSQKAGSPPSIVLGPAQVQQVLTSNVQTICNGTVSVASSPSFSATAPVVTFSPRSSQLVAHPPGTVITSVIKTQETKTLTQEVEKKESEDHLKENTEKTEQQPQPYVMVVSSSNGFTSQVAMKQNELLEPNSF
Sequence of ETV1 (P50549 whole entry): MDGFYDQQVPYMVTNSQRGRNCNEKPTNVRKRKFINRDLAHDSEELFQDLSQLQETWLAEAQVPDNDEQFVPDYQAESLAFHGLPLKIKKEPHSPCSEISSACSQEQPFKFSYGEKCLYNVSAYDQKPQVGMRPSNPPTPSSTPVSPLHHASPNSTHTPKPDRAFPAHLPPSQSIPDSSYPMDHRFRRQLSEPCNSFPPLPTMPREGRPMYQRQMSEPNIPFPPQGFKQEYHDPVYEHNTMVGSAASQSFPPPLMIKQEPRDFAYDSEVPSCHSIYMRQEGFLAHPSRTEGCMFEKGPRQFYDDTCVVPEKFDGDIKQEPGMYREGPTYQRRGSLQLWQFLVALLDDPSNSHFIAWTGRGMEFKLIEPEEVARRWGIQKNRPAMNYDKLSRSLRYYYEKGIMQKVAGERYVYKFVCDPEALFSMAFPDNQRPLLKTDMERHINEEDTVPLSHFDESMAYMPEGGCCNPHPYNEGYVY
Sequence of ELF4 (Q99607 whole entry): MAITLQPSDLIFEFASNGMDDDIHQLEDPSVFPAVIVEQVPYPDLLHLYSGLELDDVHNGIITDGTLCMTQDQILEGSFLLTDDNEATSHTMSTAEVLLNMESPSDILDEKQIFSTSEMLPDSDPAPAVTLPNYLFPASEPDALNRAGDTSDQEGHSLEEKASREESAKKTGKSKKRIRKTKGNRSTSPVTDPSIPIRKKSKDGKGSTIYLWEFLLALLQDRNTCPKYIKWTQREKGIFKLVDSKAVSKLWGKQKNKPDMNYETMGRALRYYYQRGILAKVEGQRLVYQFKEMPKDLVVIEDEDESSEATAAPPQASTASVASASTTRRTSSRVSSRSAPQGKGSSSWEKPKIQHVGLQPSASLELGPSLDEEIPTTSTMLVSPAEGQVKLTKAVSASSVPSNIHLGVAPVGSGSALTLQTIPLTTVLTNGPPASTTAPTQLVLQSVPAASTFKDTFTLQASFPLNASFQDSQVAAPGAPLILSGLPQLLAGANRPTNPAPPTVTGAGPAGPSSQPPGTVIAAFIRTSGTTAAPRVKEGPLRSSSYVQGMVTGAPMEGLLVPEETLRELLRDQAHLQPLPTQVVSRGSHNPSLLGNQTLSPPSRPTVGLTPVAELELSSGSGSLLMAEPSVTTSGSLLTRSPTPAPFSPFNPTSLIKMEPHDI
Sequence of SPIB (Q01892 whole entry): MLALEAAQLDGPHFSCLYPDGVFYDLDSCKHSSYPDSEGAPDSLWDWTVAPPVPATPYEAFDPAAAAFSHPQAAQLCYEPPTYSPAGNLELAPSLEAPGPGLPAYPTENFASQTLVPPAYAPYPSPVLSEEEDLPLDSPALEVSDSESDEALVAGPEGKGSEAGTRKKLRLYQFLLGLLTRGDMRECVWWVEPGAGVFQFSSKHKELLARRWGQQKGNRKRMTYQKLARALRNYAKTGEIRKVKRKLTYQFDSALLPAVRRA
Sequence of ETV5 (P41161 whole entry): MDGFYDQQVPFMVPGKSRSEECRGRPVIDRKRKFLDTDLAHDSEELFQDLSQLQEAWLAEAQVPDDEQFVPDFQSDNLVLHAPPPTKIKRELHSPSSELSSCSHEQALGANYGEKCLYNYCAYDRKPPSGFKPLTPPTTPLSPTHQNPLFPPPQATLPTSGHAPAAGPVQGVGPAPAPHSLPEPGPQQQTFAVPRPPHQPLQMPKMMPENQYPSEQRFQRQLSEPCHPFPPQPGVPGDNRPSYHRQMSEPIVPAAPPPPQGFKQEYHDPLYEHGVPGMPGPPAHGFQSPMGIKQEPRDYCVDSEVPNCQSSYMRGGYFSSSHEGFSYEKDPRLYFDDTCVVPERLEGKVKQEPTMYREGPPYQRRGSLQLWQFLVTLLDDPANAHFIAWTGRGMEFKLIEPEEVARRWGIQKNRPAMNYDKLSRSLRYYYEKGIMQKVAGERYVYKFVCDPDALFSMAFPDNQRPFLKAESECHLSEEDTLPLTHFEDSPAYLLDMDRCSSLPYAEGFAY

GCATTC
binding signal (FLI1): 1.15 fold enrichment (6-mer frequency, TF over GST control)
binding signal (ELK1): 1.16 fold enrichment (6-mer frequency, TF over GST control)
binding signal (GABPA): 1.18 fold enrichment (6-mer frequency, TF over GST control)
binding signal (ERG): 1.12 fold enrichment (6-mer frequency, TF over GST control)
binding signal (ELF1): 1.13 fold enrichment (6-mer frequency, TF over GST control)
binding signal (EHF): 1.07 fold enrichment (6-mer frequency, TF over GST control)
binding signal (SPI1): 1.15 fold enrichment (6-mer frequency, TF over GST control)
binding signal (SPIB): 1.12 fold enrichment (6-mer frequency, TF over GST control)
binding signal (ELK3): 1.03 fold enrichment (6-mer frequency, TF over GST control)
binding signal (FEV): 1.08 fold enrichment (6-mer frequency, TF over GST control)
binding signal (ETV5): 1.1 fold enrichment (6-mer frequency, TF over GST control)
binding signal (HSF1): 1.17 fold enrichment (6-mer frequency, TF over GST control)
binding signal (ELF4): 1.1 fold enrichment (6-mer frequency, TF over GST control)
binding signal (ELK4): 1.05 fold enrichment (6-mer frequency, TF over GST control)
binding signal (ETV2): 1.09 fold enrichment (6-mer frequency, TF over GST control)
binding signal (ELF3): 1.11 fold enrichment (6-mer frequency, TF over GST control)
binding signal (ETV1): 1.24 fold enrichment (6-mer frequency, TF over GST control)

GAATTG
binding signal (FLI1): 1.15 fold enrichment (6-mer frequency, TF over GST control)
binding signal (ELK1): 1.12 fold enrichment (6-mer frequency, TF over GST control)
binding signal (GABPA): 1.09 fold enrichment (6-mer frequency, TF over GST control)
binding signal (ERG): 1.1 fold enrichment (6-mer frequency, TF over GST control)
binding signal (ELF1): 1.11 fold enrichment (6-mer frequency, TF over GST control)
binding signal (EHF): 1.12 fold enrichment (6-mer frequency, TF over GST control)
binding signal (SPI1): 1.17 fold enrichment (6-mer frequency, TF over GST control)
binding signal (SPIB): 1.21 fold enrichment (6-mer frequency, TF over GST control)
binding signal (ELK3): 1.21 fold enrichment (6-mer frequency, TF over GST control)
binding signal (FEV): 1.11 fold enrichment (6-mer frequency, TF over GST control)
binding signal (ETV5): 1.18 fold enrichment (6-mer frequency, TF over GST control)
binding signal (HSF1): 1.06 fold enrichment (6-mer frequency, TF over GST control)
binding signal (ELF4): 1.11 fold enrichment (6-mer frequency, TF over GST control)
binding signal (ELK4): 1.04 fold enrichment (6-mer frequency, TF over GST control)
binding signal (ELF3): 1.17 fold enrichment (6-mer frequency, TF over GST control)
binding signal (ETV1): 1.15 fold enrichment (6-mer frequency, TF over GST control)
